For orientation: AC50 means the concentration at which the activity in the assay is half-maximal.

Among the data in PubChem BioAssay (EPA / NIEHS) are outcome and AC50 values, retold here.

Test [1] is described as follows: ATG_CRE_CIS: Attagene CIS-FACTORIAL HepG2 Assay for human cAMP Responsive Element (CRE) binding protein 3 (AID 2282926). Particulars: HepG2 CRE cis-reporter, Attagene multiplexed mRNA; actives raise or lower the signal. Put shortly: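 HepG2 cells transiently transfected with a multiplexed reporter library (CRE-driven unit among them) were dosed for 24 h. Reporter mRNA was quantified by RT-PCR, fluorescent labelling, HpaI digestion and capillary electrophoresis, with bidirectional fitting against DMSO baseline.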

The nature of test [2]: ATG_CMV_CIS: Attagene CIS-FACTORIAL HepG2 Assay for human CMV (Internal Marker) (AID 2282928).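 Also: endpoint acts as a background internal control marker rather than a target.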 Particulars: HepG2 CMV promoter reporter, transcription factor profiling; actives raise or lower the signal. In outline:
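HepG2 cells transiently transfected with multiple cis-regulated reporter units; 24 h compound exposure. Reporter mRNA quantified by RT-PCR, 6-FAM primer-extension labeling, HpaI digestion and capillary electrophoresis; bidirectional fitting against DMSO baseline.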

Test [3] in a line: ATG_AP_1_CIS: Attagene CIS-FACTORIAL HepG2 Assay for human Activator Protein 1 (AP-1) (AID 2282931). The conditions noted are these: HepG2 Attagene cis-factorial AP-1 reporter mRNA; actives raise or lower the signal. In outline: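 HepG2, transient cis-reporter transfection; 24 h; readout RT-PCR/CE fluorescence; DMSO baseline, gain and loss fitted.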
Test [4] can be described thus: ATG_BRE_CIS: Attagene CIS-FACTORIAL HepG2 Assay for human Bone Morphogenetic Protein (BMP) Response Element (BRE) (AID 2282933). Particulars: HepG2 BMP response element reporter, Attagene transcription factor profiling; actives raise or lower the signal. In outline:
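Multiplexed cis-reporter assay, HepG2, 24 h exposure. mRNA from reporter units quantified via RT-PCR/CE; DMSO baseline; bidirectional curve fit.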

Test [5] is described as follows: ATG_Ets_CIS: Attagene CIS-FACTORIAL HepG2 Assay for human Erythroblast Transformation Specific (ETS) (AID 2282941). The conditions noted are these: HepG2 ETS cis-reporter transcription, actives raise or lower the signal. In outline: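 HepG2 cells transiently transfected with cis-promoter reporter transcription units were dosed for 24 h; reporter mRNA was measured by RT-PCR, 6-FAM primer extension, HpaI digestion and capillary electrophoresis, with bidirectional fitting against DMSO baseline.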

The nature of test [6]: ATG_FoxO_CIS: Attagene CIS-FACTORIAL HepG2 Assay for human Forkhead box O (FoxO) (AID 2282943). The conditions noted are these: HepG2 Attagene cis-reporter, FoxO element, mRNA; actives raise or lower the signal. Put shortly: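 HepG2 cells transiently transfected with cis-promoter-driven multiple reporter transcription units; 24 h after chemical dosing, reporter mRNA quantified by RT-PCR, fluorescent primer extension, HpaI digestion and capillary electrophoresis. Bidirectional fitting versus DMSO baseline.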

A short description of test [7]: ATG_GATA_CIS: Attagene CIS-FACTORIAL HepG2 Assay for human GATA Binding Protein (AID 2282944). Particulars: HepG2 GATA cis-element reporter, Attagene multiplex mRNA; actives raise or lower the signal. In outline: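 After transfecting HepG2 cells with multiple cis-regulated reporter units, chemicals are dosed for 24 h; isolated RNA undergoes RT-PCR and fluorescent labeling before capillary electrophoresis, with activity expressed against DMSO.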

Test [8] deals with Hypoxia-inducible factor 1-alpha (Homo sapiens) (UniProt Q16665). The test is described as follows: ATG_HIF1a_CIS: Attagene CIS-FACTORIAL HepG2 Assay for human Hypoxia Inducible Factor 1 (HIF1A) (AID 2282951). Particulars: HepG2 Attagene cis-factorial HIF1a reporter transcription; actives raise or lower the signal. Put shortly: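 After 24 h chemical exposure of reporter-transfected HepG2 cells, reporter cDNA was PCR-amplified, labelled by 6-FAM primer extension (2 min 95 C, 20 s 68 C, 10 min 72 C), HpaI-cut (2 h, 37 C) and analysed by CE.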
Chain of Hypoxia-inducible factor 1-alpha (Homo sapiens) (Q16665 whole entry, looked up): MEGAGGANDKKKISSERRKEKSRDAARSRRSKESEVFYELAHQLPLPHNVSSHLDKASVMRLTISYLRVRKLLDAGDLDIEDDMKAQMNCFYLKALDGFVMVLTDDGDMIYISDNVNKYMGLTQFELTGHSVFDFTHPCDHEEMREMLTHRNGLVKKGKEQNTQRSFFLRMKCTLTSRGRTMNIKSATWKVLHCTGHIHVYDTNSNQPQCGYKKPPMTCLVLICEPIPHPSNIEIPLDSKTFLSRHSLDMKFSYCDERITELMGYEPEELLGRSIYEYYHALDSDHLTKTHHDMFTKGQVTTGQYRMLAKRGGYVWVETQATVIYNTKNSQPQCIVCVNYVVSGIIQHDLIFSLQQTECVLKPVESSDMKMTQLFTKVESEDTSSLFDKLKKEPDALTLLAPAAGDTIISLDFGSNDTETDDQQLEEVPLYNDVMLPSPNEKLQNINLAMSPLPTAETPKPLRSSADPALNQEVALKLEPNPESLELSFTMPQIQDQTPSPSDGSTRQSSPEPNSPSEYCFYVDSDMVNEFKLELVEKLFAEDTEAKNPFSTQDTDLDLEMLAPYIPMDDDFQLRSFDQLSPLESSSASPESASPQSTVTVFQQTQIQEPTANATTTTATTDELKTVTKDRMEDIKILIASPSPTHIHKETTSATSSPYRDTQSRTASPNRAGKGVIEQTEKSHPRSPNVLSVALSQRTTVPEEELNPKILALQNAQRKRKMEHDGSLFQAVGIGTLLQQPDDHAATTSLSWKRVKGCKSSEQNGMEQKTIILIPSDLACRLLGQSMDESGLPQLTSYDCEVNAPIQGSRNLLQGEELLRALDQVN

The target of test [9] is Hepatocyte nuclear factor 6 (Homo sapiens) (UniProt Q9UBC0). Briefly: ATG_HNF6_CIS: Attagene CIS-FACTORIAL HepG2 Assay for human Hepatocyte Nuclear Factor 6 (HNF6) (AID 2282952). The conditions noted are these: HepG2 Attagene cis-factorial HNF6 reporter transcription; actives raise or lower the signal. In outline:
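HepG2 cells transiently transfected with cis-element-driven multiple reporter transcription units, dosed 24 h; reporter mRNA quantified by RT-PCR, FAM primer extension, HpaI digestion and capillary electrophoresis; bidirectional fit versus DMSO baseline.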

Test [10] concerns the target Heat shock factor protein 1 (Homo sapiens) (UniProt Q00613). Briefly: ATG_HSE_CIS: Attagene CIS-FACTORIAL HepG2 Assay for human Heat Shock Transcription Factor 1 (HSE) (AID 2282953). The conditions noted are these: HepG2 HSE cis-reporter, Attagene RNA transcription; actives raise or lower the signal. In outline: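 Endogenous transcription factor activity captured via cis-promoter reporter units transfected into HepG2; treatment lasted 24 h. Fluorescence intensity of reporter fragments analysed with bidirectional curve fitting, DMSO baseline.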

The nature of test [11]: ATG_MRE_CIS: Attagene CIS-FACTORIAL HepG2 Assay for human Metal Responsive Element (MRE) (AID 2282954). The conditions noted are these: HepG2 MRE cis-reporter transcription, Attagene multiplex; actives raise or lower the signal. In outline:
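HepG2 cells transiently transfected with multiple cis-element reporter units measure endogenous MTF1-driven transcription. After 24 h compound exposure, reporter mRNA is quantified by RT-PCR with 6-FAM labelling, HpaI digestion and capillary electrophoresis; bidirectional fits versus DMSO.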

Test [12] is described as follows: ATG_SREBP_CIS: Attagene CIS-FACTORIAL HepG2 Assay for human Sterol Regulatory Element Binding (SREBP) (AID 2282962). The conditions noted are these: HepG2 Attagene cis-factorial SREBP reporter, mRNA; actives raise or lower the signal. Put shortly:
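HepG2 cells transiently transfected with multiplexed cis-element reporter units report endogenous transcription factor activity. After 24 h of chemical exposure, reporter mRNA was quantified by RT-PCR, 6-FAM labelling, HpaI digestion and capillary electrophoresis; bidirectional fits used DMSO as baseline.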

Test [13] is described as follows: ATG_VDRE_CIS: Attagene CIS-FACTORIAL HepG2 Assay for human Vitamin D Receptor Element (VDRE) (AID 2282968). The conditions noted are these: HepG2 VDRE cis-reporter transcription, actives raise or lower the signal. In outline:
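HepG2 cells transiently transfected with cis-element reporter units, dosed 24 h; reporter mRNA measured by RT-PCR, 6-FAM labeling, HpaI digestion and capillary electrophoresis. Activity fitted bidirectionally against DMSO baseline.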

The nature of test [14]: ATG_NRF2_ARE_CIS: Attagene CIS-FACTORIAL HepG2 Assay for human Nuclear Factor Erythroid 2 Related Factor 2 (NFR2) response to Antioxidant Response Elements (ARE) (AID 2282992). The conditions noted are these: HepG2 Attagene ARE/NRF2 reporter, transcription factor activity; actives raise or lower the signal. Put shortly: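 HepG2 cells transiently transfected with multiplexed cis-regulated reporter transcription units measure endogenous transcription factor activity. Reporter mRNA at 24 h is quantified by RT-PCR, fluorescent labelling and capillary electrophoresis, with bidirectional fitting relative to DMSO.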

Test [15] is described as follows: ATG_XTT_Cytotoxicity: Cytotoxicity Assessment in the Attagene TRANS-FACTORIAL HepG2 Assay (AID 2283584; active = hit-call score of the fitted dose curve at least 0.9, where 1 is the maximum). Put shortly: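 HepG2 human liver cells, transiently transfected with multiple GAL4-UAS reporter units, were dosed and read at 24 h by XTT as cell number. Loss of signal was fitted relative to DMSO negative control baseline.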
Test [16] deals with Aryl hydrocarbon receptor (Homo sapiens) (UniProt P35869). Briefly: ATG_Ahr_CIS: Attagene CIS-FACTORIAL HepG2 Assay for human Aryl Hydrocarbon Receptor (Ahr) (AID 2282930). Particulars: HepG2 AhR cis-factorial reporter transcription; actives raise or lower the signal. Put shortly: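 HepG2 cells transiently transfected with cis-element-driven multiplexed reporter transcription units; endogenous transcription factor activity measured as reporter mRNA 24 h after dosing. RT-PCR, 6-FAM labelling, HpaI digestion, capillary electrophoresis; bidirectional fitting versus DMSO baseline.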
Chain of Aryl hydrocarbon receptor (Homo sapiens) (P35869 whole entry, looked up): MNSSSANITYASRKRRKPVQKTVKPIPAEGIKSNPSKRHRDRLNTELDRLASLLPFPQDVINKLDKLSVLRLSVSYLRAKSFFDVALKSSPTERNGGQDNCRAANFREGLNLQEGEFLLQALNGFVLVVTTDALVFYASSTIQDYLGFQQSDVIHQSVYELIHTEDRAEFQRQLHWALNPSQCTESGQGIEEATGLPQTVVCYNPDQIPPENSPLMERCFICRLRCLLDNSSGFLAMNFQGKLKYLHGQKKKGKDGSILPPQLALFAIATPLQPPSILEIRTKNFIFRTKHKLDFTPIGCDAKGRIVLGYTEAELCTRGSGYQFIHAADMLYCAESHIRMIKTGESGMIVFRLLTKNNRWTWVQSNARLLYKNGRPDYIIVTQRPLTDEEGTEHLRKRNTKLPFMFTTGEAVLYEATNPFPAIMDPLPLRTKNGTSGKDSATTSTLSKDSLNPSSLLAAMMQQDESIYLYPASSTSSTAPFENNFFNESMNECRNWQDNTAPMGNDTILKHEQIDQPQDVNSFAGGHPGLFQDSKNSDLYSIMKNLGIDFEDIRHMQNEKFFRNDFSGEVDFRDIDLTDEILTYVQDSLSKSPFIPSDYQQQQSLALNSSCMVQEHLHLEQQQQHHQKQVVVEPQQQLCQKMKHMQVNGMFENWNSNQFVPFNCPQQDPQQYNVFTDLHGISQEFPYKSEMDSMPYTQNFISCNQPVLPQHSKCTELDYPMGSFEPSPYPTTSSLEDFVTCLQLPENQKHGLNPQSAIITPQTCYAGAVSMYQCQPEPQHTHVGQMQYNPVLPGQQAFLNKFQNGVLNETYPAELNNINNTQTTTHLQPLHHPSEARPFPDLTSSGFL

Test [17] addresses Paired box protein Pax-6 (Homo sapiens) (UniProt P26367). Briefly: ATG_Pax6_CIS: Attagene CIS-FACTORIAL HepG2 Assay for human Paired Box 6 (PAX6) (AID 2282956). Particulars: HepG2 CIS-FACTORIAL PAX6 reporter transcription, RNA readout; actives raise or lower the signal. In outline: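 HepG2 cells transiently transfected with multiplexed cis-promoter reporter units (endogenous TF activity) were dosed for 24 h. Reporter mRNA was quantified by RT-PCR, 6-FAM labeling, HpaI digestion and capillary electrophoresis; bidirectional fitting versus DMSO baseline.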

Test [18] in a line: ATG_NF_kB_CIS: Attagene CIS-FACTORIAL HepG2 Assay for human Nuclear Factor Kappa B (NF-kB) (AID 2282991). Particulars: HepG2 Attagene cis-factorial NF-kB reporter mRNA; actives raise or lower the signal. Put shortly: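 Fluorescence of labelled RT-PCR products separated by capillary electrophoresis gives reporter mRNA levels from transfected HepG2 cells exposed 24 h; values are fitted in both directions relative to DMSO.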

The target of test [19] is Cellular tumor antigen p53 (Homo sapiens) (UniProt P04637). Briefly: ATG_p53_CIS: Attagene CIS-FACTORIAL HepG2 Assay for human p53 Transcription Factor (AID 2282994). The conditions noted are these: HepG2 p53 cis-element reporter, Attagene mRNA; actives raise or lower the signal. In outline:
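HepG2 cells transiently transfected with multiplexed cis-regulated reporter transcription units read endogenous TF activity. After 24 h compound exposure, reporter mRNA was quantified by RT-PCR, fluorescent labelling, HpaI digestion and capillary electrophoresis; bidirectional fits versus DMSO baseline.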

Test [20] addresses Hepatocyte nuclear factor 3-beta (Homo sapiens) (UniProt Q9Y261). Briefly: ATG_FoxA2_CIS: Attagene CIS-FACTORIAL HepG2 Assay for human Forkhead box A2 (FOXA2) (AID 2282942). The conditions noted are these: HepG2 cis-reporter transcription factor activity, 24 h; actives raise or lower the signal. Put shortly: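 24 h dosing of HepG2 bearing cis-reporter constructs; mRNA readout by RT-PCR/CE fluorescence; bidirectional fit, DMSO baseline.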

Inconclusive results are not listed. The source made the active and inactive calls. The calls were made as follows, unless noted: active = hit-call score of the fitted dose curve at least 0.9, where 1 is the maximum; inactive = score below 0.9.

Chain of Cellular tumor antigen p53 (Homo sapiens) (P04637 whole entry, looked up): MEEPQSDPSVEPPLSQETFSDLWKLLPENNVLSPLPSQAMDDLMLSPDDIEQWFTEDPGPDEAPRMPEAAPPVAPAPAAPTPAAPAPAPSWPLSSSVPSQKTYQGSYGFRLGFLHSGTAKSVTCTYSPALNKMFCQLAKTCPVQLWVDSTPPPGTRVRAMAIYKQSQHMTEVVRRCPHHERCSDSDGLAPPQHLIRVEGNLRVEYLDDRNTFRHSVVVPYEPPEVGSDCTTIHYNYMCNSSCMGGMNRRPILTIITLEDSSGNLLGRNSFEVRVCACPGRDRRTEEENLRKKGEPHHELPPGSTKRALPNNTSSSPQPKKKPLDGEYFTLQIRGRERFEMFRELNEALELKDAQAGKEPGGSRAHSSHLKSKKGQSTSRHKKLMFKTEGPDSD
Chain of Paired box protein Pax-6 (Homo sapiens) (P26367 whole entry, looked up): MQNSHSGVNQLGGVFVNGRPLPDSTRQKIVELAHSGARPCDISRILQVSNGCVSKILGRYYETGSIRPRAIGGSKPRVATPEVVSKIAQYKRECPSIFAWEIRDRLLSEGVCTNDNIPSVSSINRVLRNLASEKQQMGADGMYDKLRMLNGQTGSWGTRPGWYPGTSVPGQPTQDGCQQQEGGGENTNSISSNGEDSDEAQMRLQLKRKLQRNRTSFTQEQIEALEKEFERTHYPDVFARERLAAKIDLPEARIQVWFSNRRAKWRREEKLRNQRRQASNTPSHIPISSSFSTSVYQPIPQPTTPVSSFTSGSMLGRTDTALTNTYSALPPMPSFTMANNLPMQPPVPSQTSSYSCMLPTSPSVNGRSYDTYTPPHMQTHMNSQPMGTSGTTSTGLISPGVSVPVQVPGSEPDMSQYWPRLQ
Chain of Hepatocyte nuclear factor 6 (Homo sapiens) (Q9UBC0 whole entry, looked up): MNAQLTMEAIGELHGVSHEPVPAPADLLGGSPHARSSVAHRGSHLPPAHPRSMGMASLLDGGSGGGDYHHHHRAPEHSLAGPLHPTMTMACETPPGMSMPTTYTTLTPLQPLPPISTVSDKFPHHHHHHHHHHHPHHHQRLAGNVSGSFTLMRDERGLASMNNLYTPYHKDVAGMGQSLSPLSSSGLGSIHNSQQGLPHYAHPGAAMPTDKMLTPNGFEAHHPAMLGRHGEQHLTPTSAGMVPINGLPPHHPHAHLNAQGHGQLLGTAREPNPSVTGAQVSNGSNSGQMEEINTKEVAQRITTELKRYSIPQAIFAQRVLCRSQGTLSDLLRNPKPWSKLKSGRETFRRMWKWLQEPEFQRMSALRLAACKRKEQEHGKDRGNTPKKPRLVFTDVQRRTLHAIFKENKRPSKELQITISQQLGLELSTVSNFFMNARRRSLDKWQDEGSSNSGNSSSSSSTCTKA
Chain of Heat shock factor protein 1 (Homo sapiens) (Q00613 whole entry, looked up, the tested form may be a part): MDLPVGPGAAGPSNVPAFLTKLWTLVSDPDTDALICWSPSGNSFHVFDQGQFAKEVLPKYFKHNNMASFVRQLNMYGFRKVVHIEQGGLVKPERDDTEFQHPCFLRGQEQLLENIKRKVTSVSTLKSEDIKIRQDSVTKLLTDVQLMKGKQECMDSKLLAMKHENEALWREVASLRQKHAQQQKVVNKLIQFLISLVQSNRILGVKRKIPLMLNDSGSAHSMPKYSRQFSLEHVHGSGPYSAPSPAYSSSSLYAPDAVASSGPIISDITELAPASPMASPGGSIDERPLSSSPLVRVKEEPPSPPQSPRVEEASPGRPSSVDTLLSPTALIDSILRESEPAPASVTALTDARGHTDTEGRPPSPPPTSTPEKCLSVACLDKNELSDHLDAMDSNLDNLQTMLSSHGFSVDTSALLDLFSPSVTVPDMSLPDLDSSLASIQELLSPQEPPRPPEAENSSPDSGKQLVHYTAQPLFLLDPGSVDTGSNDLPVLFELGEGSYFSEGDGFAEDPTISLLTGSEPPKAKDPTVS
Chain of Hepatocyte nuclear factor 3-beta (Homo sapiens) (Q9Y261 whole entry, looked up): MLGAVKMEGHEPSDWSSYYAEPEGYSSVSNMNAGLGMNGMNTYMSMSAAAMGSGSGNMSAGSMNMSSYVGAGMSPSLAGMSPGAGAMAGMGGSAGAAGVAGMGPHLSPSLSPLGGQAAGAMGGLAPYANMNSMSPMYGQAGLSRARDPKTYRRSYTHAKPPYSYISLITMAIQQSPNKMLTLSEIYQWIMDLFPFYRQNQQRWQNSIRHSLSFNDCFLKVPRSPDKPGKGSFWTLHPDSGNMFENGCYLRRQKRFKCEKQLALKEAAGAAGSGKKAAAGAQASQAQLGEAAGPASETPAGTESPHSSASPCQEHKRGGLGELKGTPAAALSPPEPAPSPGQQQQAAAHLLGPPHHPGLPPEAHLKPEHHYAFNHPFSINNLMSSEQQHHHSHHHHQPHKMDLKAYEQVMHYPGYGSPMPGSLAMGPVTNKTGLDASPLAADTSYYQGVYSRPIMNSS

With `CCC1CCC(=O)O1` (centres undefined), the call in test [1], in test [2], in [3], in test [4], in test [5] and in [6] was inactive. Moreover, the compound was classed as inactive in [7], in test [8], in test [9], in test [10], in [11] and in test [12]. Moreover, the outcome in [13], in [14] and in [15] was inactive.
For `CC(C)[C@@H](C(=O)O[C@@H](C#N)c1cccc(Oc2ccccc2)c1)c1ccc(Cl)cc1`, the compound was called inactive in test [1], in [2], in test [16], in test [3], in test [5] and in [6]. For the same compound, the outcome in test [7], in [8], in test [9], in test [10], in test [17] and in test [12] was inactive. For the same compound, the call in test [18], in test [14] and in [19] was inactive.
Regarding `CCC(C)c1cc([N+](=O)[O-])cc([N+](=O)[O-])c1OC(=O)C=C(C)C` (centres undefined), the outcome in test [1], in test [2], in test [16], in test [7], in test [8] and in test [9] was inactive. For the same compound, the compound was classed as inactive in test [12], in [18] and in [15]. For the same compound, the AC50 in test [4] was 8.06 µM (active); in test [5], 100 µM (active); in test [6], 57.3 µM (active); in test [10], 25.8 µM (active); in test [17], 37.1 µM (active); in test [13], 0.86 µM (active). For the same compound, the figures for the AC50 in [14] and in [19] were 3.47 µM (active) and 48.3 µM (active), respectively.
On to `O=C(O)CCl`, for which the outcome in test [1], in test [2], in [3], in test [4], in test [5] and in test [20] was inactive. Besides, the compound was classed as inactive in [6], in test [8], in [9], in [10], in test [17] and in test [12]. For the same compound, the compound was called inactive in [13], in [14] and in test [15].
With `CC1CCC(=O)O1` (centres undefined), the result in test [1], in test [2], in [3], in test [4], in test [5] and in test [20] was inactive. Besides, the outcome in [6], in test [8], in test [9], in test [10], in test [11] and in [17] was inactive. The compound was classed as inactive in test [13], in [18], in [14], in test [19] and in [15].
